Data taken from PubChem BioAssay (Tox21).
Results filed as inconclusive are left out. The source made the active and inactive calls. Unless noted, the call rests on the fitted dose curve; in most records, active means well fitted curve in the direction sought with a large enough effect in the repeat runs; inconclusive means weak or mixed curves; inactive means no such curve, though single readings can be large; an effect the other way counts as inactive or inconclusive.

Experiments:
[1] = qHTS assay to identify small molecule agonists of the peroxisome proliferator-activated receptor delta (PPARd) signaling pathway - cell viability counter screen (AID 743211); further: nearly all actives have a fitted effect of over 55% in size; further: potency means the concentration at half of the fitted maximal effect
Outline: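 PPARd-bla HEK293H cells (3000/well) were pre-incubated 5 h at 37 C, then exposed to compound for 17 h at 37 C. After 2 h with LiveBLAzer substrate, CellTiter-Glo was added to the same wells; luminescence read after 30 min at room temperature.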

[2] = qHTS assay to identify small molecule antagonists of the peroxisome proliferator-activated receptor delta (PPARd) signaling pathway - cell viability counter screen (AID 743213); further: nearly all actives have a fitted effect of over 50% in size
Outline: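 HEK293H PPARd UAS-bla cells, 5 h pre-incubation, compound + L165041 300 nM final, 17 h 37 C; B/G FRET substrate 2 h RT; then CellTiter-Glo 30 min RT, luminescence.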

[3] = qHTS assay to identify small molecule antagonists of the farnesoid-X-receptor (FXR) signaling pathway - cell viability counter screen (AID 743221; active means well fitted cell-killing curve with a large enough effect in the repeat runs, not every such curve was filed as active; further: nearly all actives have a fitted effect of over 50% in size)
Outline: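 GeneBLAzer FXR-UAS-bla HEK 293T cells, compound plus chenodeoxycholic acid (50 uM final), 16 h at 37 C. CellTiter-Glo added to the same wells after the beta-lactamase read; luminescence read after 30 min at room temperature as viability.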

[4] = target: Vitamin D3 receptor (Homo sapiens) (UniProt P11473); experiment: qHTS assay to identify small molecule agonists of the vitamin D receptor (VDR) signaling pathway (AID 743222; calls by dose curve)
Outline: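 VDR-bla cells, 2,000/well; 4 h preincubation 37C; cpd (DMSO) 16 h; LiveBLAzer B/G substrate 2 h RT; fluorescence intensity read.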

[5] = target: Vitamin D3 receptor (Homo sapiens) (UniProt P11473); experiment: qHTS assay to identify small molecule antagonists of the vitamin D receptor (VDR) signaling pathway (AID 743223; active means well fitted inhibition curve with a large enough effect in the signal ratio in the repeat runs, not every such curve was filed as active; the % refers to the signal ratio)
Outline: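 VDR-bla cells were treated with compound plus 3 nM final 1alpha,25-dihydroxyvitamin D3 for 16 h at 37C. Beta-lactamase reporter read by B/G FRET substrate fluorescence after 2 h at room temperature. qHTS format.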

[6] = qHTS assay to identify small molecule agonists of the vitamin D receptor (VDR) signaling pathway - cell viability counter screen (AID 743224); further: nearly all actives have a fitted effect of over 50% in size; further: potency means the concentration at half of the fitted maximal effect
Outline: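 Luminescence from CellTiter-Glo, read after 30 min at room temperature, reports viability of VDR-bla cells treated with compounds for 16 h at 37C in the wells used for the beta-lactamase FRET read.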

[7] = qHTS assay to identify small molecule antagonists of the vitamin D receptor (VDR) signaling pathway - cell viability counter screen (AID 743225); further: nearly all actives have a fitted effect of over 50% in size; further: potency means the concentration at half of the fitted maximal effect
Outline: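 VDR-UAS-bla HEK 293T cells were plated and incubated 4 h at 37C, then dosed with compound plus 3 nM (final) 1-alpha,25-dihydroxyvitamin D3 for 16 h. After the 2 h beta-lactamase read, viability in the same wells was read as CellTiter-Glo luminescence after 30 min at room temperature.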

[8] = qHTS assay to identify small molecule agonists of the NFkB signaling pathway - cell viability counter screen (AID 1159515; calls by dose curve; further: nearly all actives have a fitted effect of over 55% in size; further: potency means the concentration at half of the fitted maximal effect)
Outline: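 Luminescence from CellTiter-Glo (30 min, room temperature) gives viability, measured in the same wells as the beta-lactamase reporter read. Cells were NFkB-bla ME-180, 2,000 per well, treated 5 hr with compounds.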

[9] = qHTS assay to identify small molecule agonists of the AP-1 signaling pathway - cell viability counter screen (AID 1159525; calls by dose curve; further: nearly all actives have a fitted effect of over 55% in size)
Outline: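 AP-1-bla ME-180 cells in Opti-MEM with 0.5% dialyzed FBS, compound exposure 5 h at 37 C in 15-point titration. Viability read in the same wells as ATP content by CellTiter-Glo luminescence, normalised to tetra-n-octylammonium bromide and DMSO controls.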

[10] = target: Retinoic acid receptor RXR-alpha (Homo sapiens) (UniProt P19793); experiment: qHTS assay to identify small molecule agonists of the RXR signaling pathway (AID 1159527; calls by dose curve; further: nearly all actives have a fitted effect of over 35% in size)
Outline: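 GeneBLAzer RXR-alpha-UAS-bla HEK 293T cells in 2% charcoal-stripped FBS medium were exposed to compounds for 16 hr at 37 C in agonist mode. Beta-lactamase reporter read as 460/530 nm FRET ratio after 2 hr substrate loading.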

[11] = target: Peroxisome proliferator-activated receptor delta (Homo sapiens) (UniProt Q03181); experiment: qHTS assay to identify small molecule agonists of the peroxisome proliferator-activated receptor delta (PPARd) signaling pathway (AID 743212; calls by dose curve)
Outline: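 Quantitative high-throughput agonist screen in a HEK293H beta-lactamase reporter line under UAS control. Compounds in DMSO, at 37 C. Fluorescence read after 2 h with FRET substrate at room temperature.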

[12] = target: Peroxisome proliferator-activated receptor delta (Homo sapiens) (UniProt Q03181); experiment: qHTS assay to identify small molecule antagonists of the peroxisome proliferator-activated receptor delta (PPARd) signaling pathway (AID 743215; active means well fitted inhibition curve with a large enough effect in the signal ratio in the repeat runs, not every such curve was filed as active; the % refers to the signal ratio;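 further: cells stimulated with agonist L165041 at 300 nM final during compound exposure; series mostly up to about 62 µM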)
Outline: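 Read-out is beta-lactamase FRET fluorescence, measured 2 h after substrate addition at room temperature. Beforehand, UAS-bla HEK293H cells carrying the PPARd reporter were exposed to compounds with L165041 at 300 nM final for 17 h at 37 C.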

[13] = qHTS assay to identify small molecule antagonists of the retinoid-related orphan receptor gamma (ROR-gamma) signaling pathway - cell viability counter screen (AID 1159520); further: nearly all actives have a fitted effect of over 50% in size
Outline: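 Tet-on ROR gamma CHO cells were given compounds for 2 hr, then doxycycline hyclate at 1 uM final, and incubated 16 hr at 37 C. Viability was measured as ATP content by CellTiter-Glo luminescence.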

[14] = target: Nuclear receptor ROR-gamma (Homo sapiens) (UniProt P51449); experiment: qHTS assay to identify small molecule antagonists of the retinoid-related orphan receptor gamma (ROR-gamma) signaling pathway (AID 1159521; further: nearly all actives have a fitted effect of over 50% in size; further: potency means the concentration at half of the fitted maximal effect)
Outline: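 Tet-on ROR-gamma CHO cells with ROR response element-luciferase reporter; compounds added 2 hr before 1 uM doxycycline induction, then 16 hr at 37 C. Antagonism scored as decreased ONE-Glo luminescence.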

[15] = qHTS assay to identify small molecule agonists of the AP-1 signaling pathway (AID 1159526; calls by dose curve)
[16] = qHTS assay to identify small molecule agonists of the farnesoid-X-receptor (FXR) signaling pathway - cell viability counter screen (AID 743218); further: nearly all actives have a fitted effect of over 45% in size; further: potency means the concentration at half of the fitted maximal effect
Outline: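 HEK 293T FXR-bla cells; 5 h pre-incubation, 16 h compound exposure at 37 C; LiveBLAzer substrate 2 h RT, then CellTiter-Glo 30 min RT, luminescence.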

[17] = qHTS assay to identify small molecule agonists of the endoplasmic reticulum stress response signaling pathway (AID 1159516; active means well fitted activation curve with a large enough effect in the signal ratio in the repeat runs, not every such curve was filed as active; the % refers to the signal ratio)
Outline: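 Read-out is beta-lactamase cleavage of a FRET substrate (405 nm excitation; 460 and 530 nm emissions) in ESRE-bla HeLa cells after a 5 hr compound exposure at 37 C. Substrate incubation ran 2 hr at room temperature.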

[18] = qHTS assay to identify small molecule agonists of the endoplasmic reticulum stress response signaling pathway - cell viability counter screen (AID 1159517; calls by dose curve)
Outline: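 Counter-screen wells were identical to the reporter wells. Cells were plated at 1,500 per well and dosed for 5 hr, then read for luminescence 30 min after CellTiter-Glo addition.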

[19] = target: Bile acid receptor (Homo sapiens) (UniProt Q96RI1); experiment: qHTS assay to identify small molecule antagonists of the farnesoid-X-receptor (FXR) signaling pathway (AID 743217; active means well fitted inhibition curve with a large enough effect in the signal ratio in the repeat runs, not every such curve was filed as active; the % refers to the signal ratio)
Outline: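 HEK 293T FXR-UAS-bla, 5000 cells/well; compound + CDCA 50 uM final; 16 h, 37 °C; B/G FRET substrate 2 h RT; fluorescence.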

[20] = target: Bile acid receptor (Homo sapiens) (UniProt Q96RI1); experiment: qHTS assay to identify small molecule agonists of the farnesoid-X-receptor (FXR) signaling pathway (AID 743220; active means well fitted activation curve with a large enough effect in the signal ratio in the repeat runs, not every such curve was filed as active; the % refers to the signal ratio)
Outline: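 Beta-lactamase reporter under UAS control in GeneBLAzer FXR HEK 293T cells (5000/well) measured with LiveBLAzer FRET substrate after 2 h at room temperature. Compound exposure lasted 16 h at 37C.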

Measured: Potency

Bile acid receptor (Homo sapiens), sequence (Q96RI1 whole entry, looked up): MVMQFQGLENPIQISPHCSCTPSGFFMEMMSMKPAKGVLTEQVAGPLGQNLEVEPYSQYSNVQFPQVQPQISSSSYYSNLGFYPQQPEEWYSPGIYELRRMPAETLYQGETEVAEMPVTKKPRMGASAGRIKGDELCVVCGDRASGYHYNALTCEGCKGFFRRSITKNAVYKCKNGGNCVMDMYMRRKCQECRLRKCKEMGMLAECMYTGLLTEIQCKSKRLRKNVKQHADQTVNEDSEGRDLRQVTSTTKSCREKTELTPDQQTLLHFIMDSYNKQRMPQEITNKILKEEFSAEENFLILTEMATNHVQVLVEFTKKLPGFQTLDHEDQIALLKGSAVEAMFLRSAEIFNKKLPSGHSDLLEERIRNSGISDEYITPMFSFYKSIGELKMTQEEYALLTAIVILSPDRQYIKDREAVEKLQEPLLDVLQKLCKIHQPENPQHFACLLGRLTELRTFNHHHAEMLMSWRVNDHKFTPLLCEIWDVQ
Retinoic acid receptor RXR-alpha (Homo sapiens), sequence (P19793 whole entry, looked up): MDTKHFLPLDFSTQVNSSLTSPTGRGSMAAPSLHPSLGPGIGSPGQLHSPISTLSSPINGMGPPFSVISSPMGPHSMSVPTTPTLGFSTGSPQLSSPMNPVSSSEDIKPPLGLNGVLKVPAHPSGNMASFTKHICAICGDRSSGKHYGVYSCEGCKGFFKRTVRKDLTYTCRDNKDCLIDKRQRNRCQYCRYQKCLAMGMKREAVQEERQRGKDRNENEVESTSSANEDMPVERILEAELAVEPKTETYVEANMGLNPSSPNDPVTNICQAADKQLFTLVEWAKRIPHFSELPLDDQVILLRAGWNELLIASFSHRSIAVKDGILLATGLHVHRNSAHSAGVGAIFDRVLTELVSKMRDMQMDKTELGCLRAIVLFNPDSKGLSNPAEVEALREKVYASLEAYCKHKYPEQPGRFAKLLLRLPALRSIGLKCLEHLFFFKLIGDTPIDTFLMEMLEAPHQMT
Vitamin D3 receptor (Homo sapiens), sequence (P11473 whole entry, looked up): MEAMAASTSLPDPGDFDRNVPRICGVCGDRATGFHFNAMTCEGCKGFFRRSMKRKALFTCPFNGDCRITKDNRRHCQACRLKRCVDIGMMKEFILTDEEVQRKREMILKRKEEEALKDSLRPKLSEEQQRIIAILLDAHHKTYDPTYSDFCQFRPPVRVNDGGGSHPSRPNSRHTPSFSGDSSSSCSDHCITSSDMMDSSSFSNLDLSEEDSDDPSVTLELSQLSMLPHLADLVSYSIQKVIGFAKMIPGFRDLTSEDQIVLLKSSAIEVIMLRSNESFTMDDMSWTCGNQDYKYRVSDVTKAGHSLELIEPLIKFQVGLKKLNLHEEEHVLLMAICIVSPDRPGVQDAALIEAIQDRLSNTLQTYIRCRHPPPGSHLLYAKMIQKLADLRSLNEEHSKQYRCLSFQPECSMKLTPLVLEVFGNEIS
Peroxisome proliferator-activated receptor delta (Homo sapiens), sequence (Q03181 whole entry, looked up): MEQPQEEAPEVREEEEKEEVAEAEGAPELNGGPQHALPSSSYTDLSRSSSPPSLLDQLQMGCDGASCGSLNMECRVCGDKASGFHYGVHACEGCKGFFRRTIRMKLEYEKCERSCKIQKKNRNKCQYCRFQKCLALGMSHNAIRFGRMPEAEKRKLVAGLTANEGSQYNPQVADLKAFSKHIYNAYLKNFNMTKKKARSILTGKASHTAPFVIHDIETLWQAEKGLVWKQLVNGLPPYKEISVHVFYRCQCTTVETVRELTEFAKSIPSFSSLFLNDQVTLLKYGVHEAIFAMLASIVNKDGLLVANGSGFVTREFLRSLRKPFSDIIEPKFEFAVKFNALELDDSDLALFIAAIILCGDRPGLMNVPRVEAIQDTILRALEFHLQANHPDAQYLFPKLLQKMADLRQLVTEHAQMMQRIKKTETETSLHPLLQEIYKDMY

O=C(Nc1ccc2c(O)c(N=Nc3ccc(N=Nc4ccc(S(=O)(=O)O)cc4)cc3)c(S(=O)(=O)O)cc2c1)c1ccccc1
inactive: [1] | [2] | [3] | [4] | [5] | [6] | [7] | [8] | [9] | [10]

C#C[C@]1(OC(C)=O)CC[C@H]2[C@@H]3CCC4=C[C@@H](OC(C)=O)CC[C@@H]4[C@H]3CC[C@@]21C
inactive: [11] | [2] | [12] | [3] | [4] | [6] | [7] | [8] | [13]
active: [14] 33.5 µM

Cc1c(F)c(N2CCNC(C)C2)cc2c1c(=O)c(C(=O)O)cn2C1CC1 (stereo not given)
inactive: [1] | [11] | [2] | [12] | [3] | [4] | [5] | [7] | [8] | [13] | [14] | [9] | [15]

COc1cc(C)ccc1O
inactive: [1] | [11] | [2] | [12] | [16] | [3] | [4] | [5] | [6] | [7] | [8] | [14] | [9] | [15] | [10]

O=C(O)[C@H](O)[C@@H](O)[C@H](O[C@@H]1O[C@H](CO)[C@H](O)[C@H](O)[C@H]1O)[C@H](O)CO
inactive: [1] | [11] | [2] | [12] | [3] | [4] | [5] | [6] | [7] | [8] | [13] | [14] | [15] | [10]

c1ccc(SSc2ccccc2)cc1
inactive: [1] | [2] | [12] | [3] | [4] | [7] | [17] | [18] | [14] | [9]

Cc1c(C)c2c(c(C)c1OC(=O)c1cccnc1)CC[C@@](C)(CCC[C@H](C)CCC[C@H](C)CCCC(C)C)O2
inactive: [1] | [11] | [2] | [12] | [16] | [3] | [4] | [5] | [7] | [8] | [14] | [9] | [15] | [10]

CC(N=C(NC#N)Nc1ccncc1)C(C)(C)C (stereo not given)
inactive: [1] | [2] | [19] | [20] | [3] | [7] | [8] | [9] | [15] | [10]

COc1ccc2c(c1)c(CC(=O)OC/C=C(\C)CC/C=C(\C)CCC=C(C)C)c(C)n2C(=O)c1ccc(Cl)cc1
inactive: [1] | [2] | [16] | [20] | [3] | [5] | [6] | [7] | [8] | [13] | [9] | [15]

CN(C)C(=O)COC(=O)Cc1ccc(OC(=O)c2ccc(N=C(N)N)cc2)cc1
inactive: [1] | [2] | [19] | [16] | [3] | [6] | [7] | [8] | [13] | [9] | [15] | [10]

CCOC(=O)c1ccc(C2CCC(NC[C@H](O)COc3ccc(O)c(NS(C)(=O)=O)c3)CC2)cc1 (stereo not given in full)
active: [1] 35.9 µM | [16] 35.9 µM | [6] 40.3 µM | [7] 35.9 µM
inactive: [11] | [8] | [13]

Cc1cccc(C(=O)O)c1O
inactive: [1] | [11] | [2] | [12] | [19] | [16] | [20] | [3] | [4] | [5] | [6] | [7] | [8] | [13] | [9] | [15] | [10]

CC(C)(C)C1CCC(=O)CC1
active: [6] 49 µM | [8] 54.9 µM
inactive: [11] | [19] | [16] | [3] | [4] | [5] | [7] | [13] | [14] | [9]

CN1CCN(Cc2cc(-c3ccc4[nH]c(=O)oc4c3)co2)[C@@H](c2ccc(F)cc2)C1
inactive: [11] | [12] | [19] | [20] | [3] | [4] | [5] | [8] | [9]

COc1cccc(OC)c1C(=O)O
inactive: [1] | [2] | [16] | [3] | [4] | [6] | [7] | [13] | [14] | [9] | [15] | [10]

CC1=Nc2ccccc2C1(C)C
inactive: [1] | [12] | [16] | [3] | [4] | [5] | [6] | [7] | [17] | [18] | [9]
active: [14] 17.2 µM

O=[N+]([O-])c1cccc(C(F)(F)F)c1
inactive: [1] | [11] | [2] | [12] | [16] | [3] | [4] | [5] | [6] | [7] | [17] | [13] | [14] | [9] | [15] | [10]
